We go through seven molecules from PubChem BioAssay (NCI).

This is part of a sample that, as a whole, favours compounds with a hit. Of some 83,000 tested, about 20% had one in any assay.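 In brief: 96-well plates, 48 h treatment, single concentration, percent growth endpoint.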 Unmarked numbers belong to inactive results. Active and inactive are the calls of the source. How the source made its calls: active means growth percent below 10; inactive means the rest.

Among the test systems are DU-145 prostate; K-562 leukemia; MALME-3M melanoma; MDA-MB-231 breast; RXF 393 renal; SF-268 CNS; SF-539 CNS; UACC-257 melanoma; M14 melanoma; HCT-15 colon; HT29 colon; SNB-75 CNS; SNB-19 CNS; U251 CNS; PC-3 prostate; SK-MEL-5 melanoma; UACC-62 melanoma; LOX IMVI melanoma; SK-MEL-28 melanoma; SF-295 CNS.
Holding throughout (experiment): NCI-60 one-dose screen, 48 h (100 = growth as untreated, 0 = no growth, -100 = all killed)
Common to all, as to settings: 10 µM unless noted

In the case of `CCOC(=O)c1c(C)cc(=O)oc1C`, the growth with DU-145 prostate is 114%; in the test with K-562 leukemia it was 89%; in the test on MALME-3M melanoma it was 87.7%; in the test on MDA-MB-231 breast it was 96.3%; with RXF 393 renal it was 109%; in the test on SF-268 CNS it was 106%. Further, the growth with SF-539 CNS was 107%; with UACC-257 melanoma it was 101%; in the test with M14 melanoma, 98%; with HCT-15 colon it was 102%; in the test on HT29 colon, 103%; in the test with SNB-75 CNS, 94%. The growth in the test on SNB-19 CNS was 96.2%; with U251 CNS, 98.3%; in the test on PC-3 prostate, 92%; with SK-MEL-5 melanoma, 106%; with UACC-62 melanoma, 95.3%; in the test on LOX IMVI melanoma it was 105%. Moreover, the growth in the test with SK-MEL-28 melanoma is 115%.
As for `NN1CCOC(c2ccccc2)C1` (stereo not given), the growth was 102% in the test on DU-145 prostate; 10.3% in the test with K-562 leukemia; 99.1% with MDA-MB-231 breast; 101% in the test with RXF 393 renal; 99.6% with SF-268 CNS; 118% with SF-295 CNS. Also, the growth in the test with SF-539 CNS was 100%; with UACC-257 melanoma, 103%; in the test on M14 melanoma, 90.9%; in the test with HCT-15 colon, 101%; with HT29 colon, 113%; with SNB-75 CNS, 109%. For the same molecule, the growth was 101% in the test with SNB-19 CNS; 102% in the test with U251 CNS; 94.3% in the test with PC-3 prostate; 103% in the test on SK-MEL-5 melanoma; 90.2% in the test with UACC-62 melanoma; 112% in the test on SK-MEL-28 melanoma.
As for `Nc1nc(N)c2[nH]cnc2n1`, the growth is 73.1% in the test on DU-145 prostate; 76.5% in the test on K-562 leukemia; 125% in the test on MALME-3M melanoma; 99.3% with MDA-MB-231 breast; 83.8% with SF-268 CNS; 84.7% in the test on SF-295 CNS. The growth in the test on SF-539 CNS is 92.8%; in the test with UACC-257 melanoma it was 56.1%; in the test with M14 melanoma, 88.2%; in the test on HCT-15 colon, 107%; in the test with HT29 colon it was 101%; in the test with SNB-75 CNS it was 91.3%. Besides, the growth in the test on SNB-19 CNS was 96.1%; in the test on U251 CNS, 111%; in the test with PC-3 prostate, 79.3%; in the test with SK-MEL-5 melanoma it was 98.1%; in the test with UACC-62 melanoma it was 84.3%; in the test on SK-MEL-28 melanoma, 99.9%.
On to `CC(C)C(C)(C)c1ccc(O)cc1`, for which the growth was 107% in the test on DU-145 prostate; 50.4% in the test on K-562 leukemia; 107% in the test on MALME-3M melanoma; 108% with MDA-MB-231 breast; 112% in the test on RXF 393 renal; 99.8% with SF-268 CNS. The growth in the test on SF-295 CNS was 118%; in the test with SF-539 CNS, 99.4%; in the test on UACC-257 melanoma, 104%; with M14 melanoma, 105%; in the test with HCT-15 colon it was 105%; with HT29 colon it was 102%. The growth in the test on SNB-75 CNS was 97.8%; in the test on U251 CNS, 102%; in the test on PC-3 prostate, 93.1%; in the test on UACC-62 melanoma, 101%; with SK-MEL-28 melanoma, 105%.
On to `c1ccc2c(c1)OC1OC2Oc2ccccc21`, for which the growth in the test on DU-145 prostate was 113%; with K-562 leukemia it was 96.1%; in the test with MALME-3M melanoma, 113%; in the test with MDA-MB-231 breast it was 114%; in the test with RXF 393 renal, 97.1%; with SF-268 CNS, 99.3%. In addition, the growth in the test on SF-295 CNS is 115%; with SF-539 CNS, 106%; with UACC-257 melanoma, 101%; in the test on HCT-15 colon, 98.1%; with HT29 colon, 95.6%; in the test on SNB-75 CNS, 90%. The growth with SNB-19 CNS was 97.6%; in the test on U251 CNS, 102%; in the test with PC-3 prostate, 91.6%; in the test with UACC-62 melanoma it was 92.5%; in the test on SK-MEL-28 melanoma it was 103%.
As to `C/C(=C\c1ccccc1)c1ccccn1`, the growth in the test on DU-145 prostate is 112%; in the test with K-562 leukemia, 105%; with MALME-3M melanoma, 102%; in the test on MDA-MB-231 breast, 91%; with SF-268 CNS it was 99.3%; with SF-295 CNS it was 113%. Besides, the growth is 98.1% in the test on SF-539 CNS; 105% with UACC-257 melanoma; 108% with M14 melanoma; 103% in the test with HCT-15 colon; 113% with HT29 colon; 89.1% in the test with SNB-75 CNS. For the same molecule, the growth with SNB-19 CNS is 92.1%; with U251 CNS, 107%; in the test on PC-3 prostate, 98.7%; in the test with SK-MEL-5 melanoma, 103%; in the test on SK-MEL-28 melanoma, 107%.
As to `Nc1cc(N)c(N)cc1N`, the growth was 109% with DU-145 prostate; 9.58% (active) in the test with K-562 leukemia; 62% in the test with MALME-3M melanoma; 89.6% in the test with MDA-MB-231 breast; 51.3% in the test with RXF 393 renal; 74.2% with SF-268 CNS. Also, the growth in the test with SF-295 CNS was 87.8%; in the test with SF-539 CNS, -3.2% (active); in the test with UACC-257 melanoma, -46.4% (active); in the test on HCT-15 colon, 54.2%; in the test on HT29 colon, 82.4%; in the test with SNB-75 CNS, 56.6%. The growth in the test on SNB-19 CNS is 84.5%; with U251 CNS it was 15.6%; with PC-3 prostate it was 92.7%; in the test on SK-MEL-5 melanoma, -92.7% (active); in the test with UACC-62 melanoma, -40.3% (active); in the test with LOX IMVI melanoma it was -93.8% (active). In addition, in the test with SK-MEL-28 melanoma, the growth was 78.7%.
